Common to all, as to test: PBM; 200 nM protein, PBS
Conditions in all cases: dsDNA, one strand shown

In assay [1] the target is HOXB4 (Homo sapiens, UniProt P17483 148-234).
Assay [2] deals with T1, VENTX (Homo sapiens, UniProt O95231 78-163, R121Q).
T1 sequence: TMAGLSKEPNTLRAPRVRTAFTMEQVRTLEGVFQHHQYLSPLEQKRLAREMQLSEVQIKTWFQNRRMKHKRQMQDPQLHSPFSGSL

For another assay, the target named is ALX4 (Homo sapiens, UniProt Q9H161 200-286).
Assay [3] has as its target T2, PAX4 (Homo sapiens, UniProt O43316 9-242, R200K).
T2 sequence: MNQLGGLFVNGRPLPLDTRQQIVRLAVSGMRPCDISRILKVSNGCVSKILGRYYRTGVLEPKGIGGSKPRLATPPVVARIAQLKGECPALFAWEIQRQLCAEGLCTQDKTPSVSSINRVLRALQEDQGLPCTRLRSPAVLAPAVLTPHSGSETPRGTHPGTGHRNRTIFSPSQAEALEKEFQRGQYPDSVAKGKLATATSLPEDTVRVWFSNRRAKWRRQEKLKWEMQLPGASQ

The target in assay [4] is PRRX1 (Homo sapiens, UniProt P54821 80-166, F113S).
Chain of PRRX1 (Homo sapiens, UniProt P54821 80-166, F113S) (P54821 80-166 F113S): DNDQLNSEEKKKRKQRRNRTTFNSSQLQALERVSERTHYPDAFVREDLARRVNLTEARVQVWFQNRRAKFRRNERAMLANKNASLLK
Assay [5] concerns the target T3, VENTX (Homo sapiens, UniProt O95231 78-163, Y115F).
T3 sequence: T1 sequence with Y38F, Q44R

The target in assay [6] is T4, PAX4 (Homo sapiens, UniProt O43316 9-242).
T4 sequence: T2 sequence with K192R

Assay [7] has as its target HOXA2 (Homo sapiens, UniProt O43364 129-215, R185T).
Assay [8] has as its target HOXA4 (Homo sapiens, UniProt Q00056 201-287, R217L).
Assay [9] deals with HOXB4 (Homo sapiens, UniProt P17483 148-234, V174I).
Chain of HOXB4 (Homo sapiens, UniProt P17483 148-234, V174I) (P17483 148-234 V174I): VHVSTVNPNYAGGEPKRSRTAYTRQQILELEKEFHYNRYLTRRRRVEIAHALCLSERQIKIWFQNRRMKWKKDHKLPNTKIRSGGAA
Assay [10] addresses T5, PAX4 (Homo sapiens, UniProt O43316 9-242, R200Q).
T5 sequence: T2 sequence with K192Q

Assay [11] deals with HOXA2 (Homo sapiens, UniProt O43364 129-215, R185K).
Chain of HOXA2 (Homo sapiens, UniProt O43364 129-215, R185K) (O43364 129-215 R185K): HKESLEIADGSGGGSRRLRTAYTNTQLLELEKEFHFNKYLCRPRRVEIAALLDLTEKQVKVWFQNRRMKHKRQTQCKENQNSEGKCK
The target in assay [12] is T6, PAX4 (Homo sapiens, UniProt O43316 9-242, F177V).
T6 sequence: T2 sequence with F169V, K192R

Assay [13] addresses MSX2 (Homo sapiens, UniProt P35548 130-214).
Assay [14] has as its target T7, PAX4 (Homo sapiens, UniProt O43316 9-242, F177Y).
T7 sequence: T2 sequence with F169Y, K192R

Assay [15] deals with MSX2 (Homo sapiens, UniProt P35548 130-214, F161Y).
Chain of MSX2 (Homo sapiens, UniProt P35548 130-214, F161Y) (P35548 130-214 F161Y): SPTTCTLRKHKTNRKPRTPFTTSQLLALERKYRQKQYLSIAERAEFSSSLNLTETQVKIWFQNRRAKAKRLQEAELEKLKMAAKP
The target in assay [16] is VAX1 (Homo sapiens, UniProt Q5SQQ9 86-172, T142I).
Chain of VAX1 (Homo sapiens, UniProt Q5SQQ9 86-172, T142I) (Q5SQQ9 86-172 T142I): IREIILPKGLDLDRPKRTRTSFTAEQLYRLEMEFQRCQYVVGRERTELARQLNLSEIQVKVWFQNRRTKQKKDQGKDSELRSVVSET
The target of assay [17] is HOXA4 (Homo sapiens, UniProt Q00056 201-287, W262F).
Chain of HOXA4 (Homo sapiens, UniProt Q00056 201-287, W262F) (Q00056 201-287 W262F): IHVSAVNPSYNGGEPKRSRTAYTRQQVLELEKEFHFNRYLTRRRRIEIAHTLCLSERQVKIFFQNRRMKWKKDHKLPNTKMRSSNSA
The target of assay [18] is PRRX1 (Homo sapiens, UniProt P54821 80-166).
Chain of PRRX1 (Homo sapiens, UniProt P54821 80-166) (P54821 80-166): as the sequence (P54821 80-166 F113S) above, with S34F counted along it
Assay [19] concerns the target VAX1 (Homo sapiens, UniProt Q5SQQ9 86-172, K157R).

Numbering of substitutions follows the chain as printed.

Chain of VAX1 (Homo sapiens, UniProt Q5SQQ9 86-172, K157R) (Q5SQQ9 86-172 K157R): as the sequence (Q5SQQ9 86-172 T142I) above, with I57T, K72R counted along it
Chain of ALX4 (Q9H161 200-286): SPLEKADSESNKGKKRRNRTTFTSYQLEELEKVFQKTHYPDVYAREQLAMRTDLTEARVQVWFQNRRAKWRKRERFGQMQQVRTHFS
Chain of MSX2 (Homo sapiens, UniProt P35548 130-214) (P35548 130-214): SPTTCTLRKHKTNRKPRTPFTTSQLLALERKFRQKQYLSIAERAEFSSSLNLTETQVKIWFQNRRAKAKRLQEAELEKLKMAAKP
Chain of HOXA2 (Homo sapiens, UniProt O43364 129-215, R185T) (O43364 129-215 R185T): as the sequence (O43364 129-215 R185K) above, with K57T counted along it
Chain of HOXB4 (Homo sapiens, UniProt P17483 148-234) (P17483 148-234): as the sequence (P17483 148-234 V174I) above, with I27V counted along it
Chain of HOXA4 (Homo sapiens, UniProt Q00056 201-287, R217L) (Q00056 201-287 R217L): as the sequence (Q00056 201-287 W262F) above, with R17L, F62W counted along it

Regarding CATAATTA, the binding signal with HOXB4 [1] was 13.6 upbm affinity estimate (log intensity, higher = more binding, comparable within an allelic series); with VENTX [2] it was 12 upbm affinity estimate (log intensity, higher = more binding, comparable within an allelic series); with ALX4, 14.2 upbm affinity estimate (log intensity, higher = more binding, comparable within an allelic series); in the assay with PAX4 [3] it was 11.9 upbm affinity estimate (log intensity, higher = more binding, comparable within an allelic series); with PRRX1 [4], 11.6 upbm affinity estimate (log intensity, higher = more binding, comparable within an allelic series); with VENTX [5], 11.9 upbm affinity estimate (log intensity, higher = more binding, comparable within an allelic series). The binding signal with PAX4 [6] is 12.5 upbm affinity estimate (log intensity, higher = more binding, comparable within an allelic series); with HOXA2 [7], 13.6 upbm affinity estimate (log intensity, higher = more binding, comparable within an allelic series); with HOXA4 [8] it was 12.7 upbm affinity estimate (log intensity, higher = more binding, comparable within an allelic series); with HOXB4 [9], 14.4 upbm affinity estimate (log intensity, higher = more binding, comparable within an allelic series); with PAX4 [10] it was 12.1 upbm affinity estimate (log intensity, higher = more binding, comparable within an allelic series); with HOXA2 [11], 13.8 upbm affinity estimate (log intensity, higher = more binding, comparable within an allelic series). Besides, the binding signal is 11 upbm affinity estimate (log intensity, higher = more binding, comparable within an allelic series) in the assay with PAX4 [12]; 13.9 upbm affinity estimate (log intensity, higher = more binding, comparable within an allelic series) in the assay with MSX2 [13]; 11.3 upbm affinity estimate (log intensity, higher = more binding, comparable within an allelic series) with PAX4 [14]; 13.5 upbm affinity estimate (log intensity, higher = more binding, comparable within an allelic series) in the assay with MSX2 [15]; 13.6 upbm affinity estimate (log intensity, higher = more binding, comparable within an allelic series) in the assay with VAX1 [16]; 12.2 upbm affinity estimate (log intensity, higher = more binding, comparable within an allelic series) in the assay with HOXA4 [17]. The binding signal is 13.6 upbm affinity estimate (log intensity, higher = more binding, comparable within an allelic series) with PRRX1 [18] and 13.7 upbm affinity estimate (log intensity, higher = more binding, comparable within an allelic series) with VAX1 [19].
For TAATTATA, the binding signal is 13.5 upbm affinity estimate (log intensity, higher = more binding, comparable within an allelic series) in the assay with HOXB4 [1]; 11.9 upbm affinity estimate (log intensity, higher = more binding, comparable within an allelic series) in the assay with VENTX [2]; 14.3 upbm affinity estimate (log intensity, higher = more binding, comparable within an allelic series) with ALX4; 11.7 upbm affinity estimate (log intensity, higher = more binding, comparable within an allelic series) in the assay with PAX4 [3]; 11.8 upbm affinity estimate (log intensity, higher = more binding, comparable within an allelic series) with PRRX1 [4]; 11.8 upbm affinity estimate (log intensity, higher = more binding, comparable within an allelic series) with VENTX [5]. The binding signal with PAX4 [6] is 12.2 upbm affinity estimate (log intensity, higher = more binding, comparable within an allelic series); with HOXA2 [7] it was 13.6 upbm affinity estimate (log intensity, higher = more binding, comparable within an allelic series); in the assay with HOXA4 [8], 12.7 upbm affinity estimate (log intensity, higher = more binding, comparable within an allelic series); with HOXB4 [9], 14.3 upbm affinity estimate (log intensity, higher = more binding, comparable within an allelic series); with PAX4 [10] it was 12.1 upbm affinity estimate (log intensity, higher = more binding, comparable within an allelic series); with HOXA2 [11] it was 13.7 upbm affinity estimate (log intensity, higher = more binding, comparable within an allelic series). For the same sequence, the binding signal in the assay with PAX4 [12] is 10.7 upbm affinity estimate (log intensity, higher = more binding, comparable within an allelic series); in the assay with MSX2 [13], 14 upbm affinity estimate (log intensity, higher = more binding, comparable within an allelic series); with PAX4 [14] it was 11 upbm affinity estimate (log intensity, higher = more binding, comparable within an allelic series); in the assay with MSX2 [15], 13.6 upbm affinity estimate (log intensity, higher = more binding, comparable within an allelic series); with VAX1 [16], 13.4 upbm affinity estimate (log intensity, higher = more binding, comparable within an allelic series); with HOXA4 [17], 12.1 upbm affinity estimate (log intensity, higher = more binding, comparable within an allelic series). The binding signal in the assay with PRRX1 [18] was 13.6 upbm affinity estimate (log intensity, higher = more binding, comparable within an allelic series); with VAX1 [19], 13.4 upbm affinity estimate (log intensity, higher = more binding, comparable within an allelic series).
Consider AATTAGTC, for which the binding signal with HOXB4 [1] is 12.4 upbm affinity estimate (log intensity, higher = more binding, comparable within an allelic series); with PAX4 [3], 11.7 upbm affinity estimate (log intensity, higher = more binding, comparable within an allelic series); with PAX4 [6], 12.2 upbm affinity estimate (log intensity, higher = more binding, comparable within an allelic series); with HOXB4 [9], 13 upbm affinity estimate (log intensity, higher = more binding, comparable within an allelic series); with PAX4 [10], 12.1 upbm affinity estimate (log intensity, higher = more binding, comparable within an allelic series); in the assay with PAX4 [12], 10.4 upbm affinity estimate (log intensity, higher = more binding, comparable within an allelic series). The binding signal in the assay with MSX2 [13] was 13.5 upbm affinity estimate (log intensity, higher = more binding, comparable within an allelic series); with PAX4 [14] it was 10.8 upbm affinity estimate (log intensity, higher = more binding, comparable within an allelic series); with MSX2 [15], 13 upbm affinity estimate (log intensity, higher = more binding, comparable within an allelic series); with VAX1 [19] it was 12.3 upbm affinity estimate (log intensity, higher = more binding, comparable within an allelic series).
In the case of CTAATTGA, the binding signal with HOXB4 [1] was 13.3 upbm affinity estimate (log intensity, higher = more binding, comparable within an allelic series); with VENTX [2] it was 12.1 upbm affinity estimate (log intensity, higher = more binding, comparable within an allelic series); with ALX4, 14.1 upbm affinity estimate (log intensity, higher = more binding, comparable within an allelic series); with PAX4 [3], 11.5 upbm affinity estimate (log intensity, higher = more binding, comparable within an allelic series); with PRRX1 [4], 11.1 upbm affinity estimate (log intensity, higher = more binding, comparable within an allelic series); in the assay with VENTX [5], 11.7 upbm affinity estimate (log intensity, higher = more binding, comparable within an allelic series). The binding signal with PAX4 [6] was 12.2 upbm affinity estimate (log intensity, higher = more binding, comparable within an allelic series); with HOXA2 [7], 13.3 upbm affinity estimate (log intensity, higher = more binding, comparable within an allelic series); in the assay with HOXA4 [8] it was 12 upbm affinity estimate (log intensity, higher = more binding, comparable within an allelic series); with HOXB4 [9], 14 upbm affinity estimate (log intensity, higher = more binding, comparable within an allelic series); with PAX4 [10], 11.8 upbm affinity estimate (log intensity, higher = more binding, comparable within an allelic series); with HOXA2 [11] it was 13.4 upbm affinity estimate (log intensity, higher = more binding, comparable within an allelic series). Besides, the binding signal with PAX4 [12] was 10.4 upbm affinity estimate (log intensity, higher = more binding, comparable within an allelic series); with MSX2 [13], 13.9 upbm affinity estimate (log intensity, higher = more binding, comparable within an allelic series); with PAX4 [14] it was 10.8 upbm affinity estimate (log intensity, higher = more binding, comparable within an allelic series); with MSX2 [15], 13.5 upbm affinity estimate (log intensity, higher = more binding, comparable within an allelic series); in the assay with VAX1 [16], 13.2 upbm affinity estimate (log intensity, higher = more binding, comparable within an allelic series); with HOXA4 [17], 11.4 upbm affinity estimate (log intensity, higher = more binding, comparable within an allelic series). Further, the binding signal is 13.5 upbm affinity estimate (log intensity, higher = more binding, comparable within an allelic series) with PRRX1 [18] and 13.4 upbm affinity estimate (log intensity, higher = more binding, comparable within an allelic series) with VAX1 [19].
For the sequence CCCTACGG, the binding signal with HOXB4 [1] is 7.88 upbm affinity estimate (log intensity, higher = more binding, comparable within an allelic series); in the assay with VENTX [2], 8.13 upbm affinity estimate (log intensity, higher = more binding, comparable within an allelic series); with VENTX [5], 8.13 upbm affinity estimate (log intensity, higher = more binding, comparable within an allelic series); in the assay with HOXA4 [8] it was 9.8 upbm affinity estimate (log intensity, higher = more binding, comparable within an allelic series); with HOXB4 [9], 7.93 upbm affinity estimate (log intensity, higher = more binding, comparable within an allelic series); with HOXA4 [17] it was 9.84 upbm affinity estimate (log intensity, higher = more binding, comparable within an allelic series).
